Laboratory results: PubChem BioAssay (NCI)
This is part of a sample that, as a whole, favours compounds with a hit. Of some 79,000 tested, about 15% had one in any assay. Active and inactive are the calls of the source. Rule as the data show it: active = growth inhibition above about 70%; inactive = the rest.

What was measured:
[1] = NCI Yeast Anticancer Drug Screen. Data for the rad50 strain (AID 155);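 also: 0% = growth of vehicle-only cultures of the same strain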; details: S. cerevisiae rad50 strain growth inhibition, active compounds read high
Procedure, shortened: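 Vehicle-treated cultures provide the reference for the growth inhibition reported for compound-exposed, repair-deficient yeast.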

[2] = NCI Yeast Anticancer Drug Screen. Data for the mec2-1 strain (AID 157); details: S. cerevisiae mec2-1 strain, active compounds read high
Procedure, shortened: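 Growth inhibition is read against vehicle-treated controls after compound exposure of the mec2-1 yeast strain, which is defective in DNA damage repair or cell cycle control.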

[3] = NCI Yeast Anticancer Drug Screen. Data for the sgs1 mgt1 strain (AID 161);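 also: 0% = growth of cultures given vehicle only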; details: S. cerevisiae sgs1 mgt1 strain, active compounds read high
Procedure, shortened: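 Percent growth inhibition was derived by comparing compound-exposed mutant yeast with vehicle-exposed cultures. The strain carries alterations in DNA damage repair.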

[4] = NCI Yeast Anticancer Drug Screen. Data for the cln2 rad14 strain (AID 165);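 also: 0% = growth equal to vehicle treated cultures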; details: S. cerevisiae cln2 rad14 strain, active compounds read high
Procedure, shortened: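 Growth inhibition, relative to vehicle-treated controls, is the read-out. The test organism is a yeast strain with defined genetic alterations, cln2 rad14.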

[5] = NCI Yeast Anticancer Drug Screen. Data for the bub3 strain (AID 167); details: S. cerevisiae bub3 mutant strain, active compounds read high
Procedure, shortened: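 Mutant yeast screening strain plus compound; vehicle-treated cultures serve as the 0% inhibition reference.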

[6] = NCI Yeast Anticancer Drug Screen. Data for the mlh1 rad18 strain (AID 175); details: S. cerevisiae mlh1 rad18 strain growth inhibition, active compounds read high
Procedure, shortened: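 Cells of a genetically altered yeast strain, deficient in DNA damage repair, were treated with compound. Their growth was then compared with that of vehicle-treated cultures to give inhibition.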

[7] = at 5.0 µM (retest, dose inferred, filed as 0.5)
[8] = at 50.0 µM (retest, dose inferred, filed as 5.0)

Measured: growth inhibition

CCC(C)c1ccc(O)c(C(C)c2ccccc2)c1 (configuration not stated)
active: [1]; [8] 70% | [1]; at 50.0 µM 89.6% | [2]; at 50.0 µM 92.2% | [3]; [8] 97% | [3]; at 50.0 µM 92.9% | [4]; [8] 101% | [4]; at 50.0 µM 90.3% | [5]; [8] 100% | [5]; at 50.0 µM 91% | [6]; at 50.0 µM 90.5%
inactive: [1]; [7] 44% | [2]; [7] 41% | [2]; [8] 68% | [3]; [7] 19% | [4]; [7] 49% | [5]; [7] 15% | [6]; [7] 40% | [6]; [8] 61%

C=CS(=O)(=O)c1ccc([N+](=O)[O-])cc1
inactive: [1]; [7] -29% | [2]; [7] -7% | [3]; [7] 21% | [4]; [7] -16% | [5]; [7] 20% | [6]; [7] 16%
active: [1]; [8] 98% | [1]; at 50.0 µM 99.7% | [2]; [8] 99% | [2]; at 50.0 µM 99.7% | [3]; [8] 98% | [3]; at 50.0 µM 99.5% | [4]; [8] 98% | [4]; at 50.0 µM 99.7% | [5]; [8] 98% | [5]; at 50.0 µM 99.3% | [6]; [8] 97% | [6]; at 50.0 µM 99.2%

CC(=O)N(N)c1ccccc1
active: [5]; [8] 77% | [5]; at 50.0 µM 87.8% | [6]; [8] 87% | [6]; at 50.0 µM 88.4%
inactive: [1]; [7] 8% | [1]; [8] 56% | [1]; at 50.0 µM 57.5% | [2]; [7] 0% | [2]; [8] 42% | [2]; at 50.0 µM 32.2% | [3]; [7] 4% | [3]; [8] 53% | [3]; at 50.0 µM 33.3% | [4]; [7] 4% | [4]; [8] 51% | [4]; at 50.0 µM 57.7% | [5]; [7] 7% | [6]; [7] 20%

Clc1ccc(/C=N/Nc2c3ccccc3nc3ccccc23)c(Cl)c1
inactive: [1]; [7] -6% | [2]; [7] -11% | [2]; at 50.0 µM 46% | [3]; [7] -5% | [4]; [7] -47% | [4]; [8] 64% | [4]; at 50.0 µM 28.5% | [5]; [7] -12% | [5]; at 50.0 µM 60.4% | [6]; [7] 0%
active: [1]; [8] 84% | [1]; at 50.0 µM 86.4% | [2]; [8] 87% | [3]; [8] 83% | [3]; at 50.0 µM 87.8% | [5]; [8] 92% | [6]; [8] 87% | [6]; at 50.0 µM 85.4%

COC1CC(OC(=O)c2ccccc2)C2OC(c3ccccc3)OCC2O1 (configuration not stated)
active: [5]; [8] 80%
inactive: [1]; [7] 3% | [1]; [8] 26% | [1]; at 50.0 µM 42.5% | [2]; [7] 2% | [2]; [8] 18% | [2]; at 50.0 µM 8.35% | [3]; [7] 1% | [3]; [8] 44% | [3]; at 50.0 µM 63.3% | [4]; [7] 7% | [4]; [8] 39% | [4]; at 50.0 µM -3.35% | [5]; [7] 24% | [5]; at 50.0 µM 15.2% | [6]; [7] 6% | [6]; [8] 36% | [6]; at 50.0 µM 6.15%

CSC(=S)N/N=C\C(C)=N/N=C(N)N
inactive: [1]; [7] 14% | [2]; [7] 16% | [3]; [7] 53% | [4]; [7] -14% | [4]; at 50.0 µM 18.9% | [5]; [7] -4% | [6]; [7] 30%
active: [1]; [8] 92% | [1]; at 50.0 µM 94% | [2]; [8] 93% | [2]; at 50.0 µM 74.5% | [3]; [8] 92% | [3]; at 50.0 µM 85.4% | [4]; [8] 89% | [5]; [8] 92% | [5]; at 50.0 µM 86.4% | [6]; [8] 90% | [6]; at 50.0 µM 93.7%

Oc1cc2ccccc2c2c1ccc1ccccc12
active: [1]; [8] 90% | [1]; at 50.0 µM 84.5% | [2]; [8] 97% | [2]; at 50.0 µM 77.8% | [3]; [8] 95% | [3]; at 50.0 µM 86.7% | [4]; [8] 95% | [5]; [8] 94% | [5]; at 50.0 µM 84% | [6]; [8] 92% | [6]; at 50.0 µM 77.3%
inactive: [1]; [7] -142% | [2]; [7] -35% | [3]; [7] -52% | [4]; [7] -55% | [4]; at 50.0 µM 67.8% | [5]; [7] -55% | [6]; [7] -94%

O=S(Nc1ccccc1Br)c1ccccc1 (configuration not stated)
inactive: [1]; [7] -4% | [1]; [8] 10% | [1]; at 50.0 µM 22.2% | [2]; [7] -2% | [2]; [8] 16% | [2]; at 50.0 µM 24.1% | [3]; [7] -3% | [3]; [8] 21% | [3]; at 50.0 µM 59.2% | [4]; [7] 1% | [4]; [8] 12% | [4]; at 50.0 µM -3.25% | [5]; [7] -4% | [5]; [8] 34% | [5]; at 50.0 µM 16.9% | [6]; [7] -4% | [6]; [8] 45% | [6]; at 50.0 µM 44.8%

Cc1ccc2[nH]c3c(c2c1)CCC/C3=N/N=C(N)N
inactive: [1]; [7] 26% | [1]; at 50.0 µM 63% | [2]; [7] 14% | [3]; [7] 24% | [4]; [7] 22% | [5]; [7] 21% | [6]; [7] 29%
active: [1]; [8] 93% | [2]; [8] 100% | [2]; at 50.0 µM 83% | [3]; [8] 99% | [3]; at 50.0 µM 90.8% | [4]; [8] 99% | [4]; at 50.0 µM 91% | [5]; [8] 99% | [5]; at 50.0 µM 89.2% | [6]; [8] 97% | [6]; at 50.0 µM 90.8%
